# Data published in paper PMC5540273 (PLoS ONE, 2017).
# Key:
# Conditions in all cases: concentration: 1 μM, replicates: in singlicate; n = 1
# [1] = system: ACVR2B
# [2] = system: ACVRL1
# [3] = system: T1, ADCK3
# T1 construct: gene CABC1
# [4] = system: ADCK4
# [5] = system: AKT1
# [6] = system: AKT2
# [7] = system: AKT3
# [8] = system: ALK
# [9] = system: T2, AMPK-alpha1
# T2 construct: gene PRKAA1
# [10] = system: T3, AMPK-alpha2
# T3 construct: gene PRKAA2
# 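Further: KINOMEscan kinase panel screen.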
SMILES,%Inh [1] [%],%Inh [2] [%],%Inh [3] [%],%Inh [4] [%],%Inh [5] [%],%Inh [6] [%],%Inh [7] [%],%Inh [8] [%],%Inh [9] [%],%Inh [10] [%]
Nc1nc(-c2nccs2)c(-c2ccnc3ccccc23)s1 [GW693542],48,15,0,39,0,3,100,36,0,12
Cc1ccc(-c2cc(-c3c[nH]nc3-c3ccccn3)ccn2)cc1 [GW684088],49,0,22,37,0,0,0,16,0,0
Cc1cccc(-c2nc(C)cc(Nc3ccncc3)n2)n1 [GSK257997],7,0,18,24,0,3,0,20,3,12
Cc1csc(-c2nc(Nc3ccncc3)c3ccccc3n2)n1 [GW869640],4,7,14,0,0,3,15,43,12,11
COc1ccc(C2=C(Nc3cccc(C(=O)O)c3)C(=O)NC2=O)cc1 [SB-390765],0,1,0,0,1,0,14,2,23,2
Cn1ccc2ncnc(Oc3ccc(Nc4nc5ccccc5[nH]4)cc3)c21,0,0,0,0,0,16,0,0,7,0
Cc1cc(-c2ccc3c(c2)CC[C@@H](N[C@@H](C)c2ccccc2)C3)cnc1N.Cl [GW412617],0,37,41,1,0,27,14,52,2,20
CCn1c(-c2cccnc2O)nc2cnccc21 [SB-736715],0,0,0,88,2,0,0,0,0,0
Clc1cc(Cl)cc(Nc2ccnc(Nc3cc(Cl)cc(Cl)c3)n2)c1 [GSK175726],39,43,31,3,0,0,0,18,18,0
Cc1cccc(-c2nc(-c3ccc(S(C)(=O)=O)cc3)sc2-c2ccnc(NCCc3ccccc3)c2)c1,3,0,0,12,14,6,12,0,0,17
C[C@@H]1CCCCN1c1cc(-c2ccc3c(N)n[nH]c3c2)nc(N)n1 [GSK2258759],0,0,14,20,0,0,0,0,0,0
Cc1cc(NCC(c2ccccc2)c2ccccc2)nc(NCc2ccc(C(F)(F)F)cc2)n1 [GW497681],0,0,10,86,0,0,0,3,0,0
CC(=O)Nc1nc2cnc(Nc3cc(NC(=O)c4cccc(CCC#N)c4)ccc3C)nc2s1,0,15,4,0,17,33,0,0,8,7
CC(C)(C)c1ccc(C(=O)Nc2cn3cc(-c4cccnc4)ccc3n2)cc1,0,0,19,0,0,0,4,0,43,0
COc1ccc(Nc2nccc(NCCNC(=O)Nc3ccccc3F)n2)cc1 [GSK1379901],0,0,15,25,0,0,0,48,0,0
Cc1nnc(-c2ccc3occ(-c4ccc(S(C)=O)cc4)c3c2)[nH]1 (stereo not drawn),14,0,0,0,5,4,0,0,99.1,6
COc1ccc(CNC(=O)NC2CCN(c3ccnc(Nc4cc(OC)c(OC)c(OC)c4)n3)C2)cc1 (stereo not drawn) [GSK1379748],0,0,24,76,0,0,0,27,10,0
O=c1cc(N2CCOCC2)nc2n(Cc3cccc(Cl)c3Cl)ccn12 [GSK2286295],3,0,27,6,0,13,10,48,0,16
